assay: yeast HDAC inhibitors, dose response, mechanism study for Sdo1 growth activator project, cell lysate, fluorescence, yeast nuclear extract (AID 463208); conditions: yeast nuclear extract HDAC activity, fluorogenic substrate;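 active = AC50 at most tenfold above the top tested concentration; inconclusive = flat fit with 30 to 70% activity, or a poor fit; inactive = AC50 over tenfold above the top dose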

AC50, inactive:
O=C(C(c1ccccc1)c1ccccc1)N(Cc1cccs1)C1CCS(=O)(=O)C1 (configuration not stated) > 50 µM
CC(=O)N(c1ccccc1)C1C(=O)C(=O)c2ccccc2C1=O (configuration not stated) > 50 µM
COc1ccc(OCC(O)Cn2c(Nc3ccccc3)nc3c2c(=O)n(C)c(=O)n3C)cc1 (configuration not stated) > 50 µM
CC(C(=O)Nc1cccnc1)N1Cc2ccccc2C1=O (configuration not stated) > 50 µM
Cc1ccc2c(CC(=O)NNC(=O)c3ccccc3)coc2c1 > 50 µM
O=C(CSc1nc(-c2cccs2)cc(C(F)(F)F)n1)NCc1ccco1 > 50 µM
CC(=O)N(C1=C(Cl)C(=O)c2ccccc2C1=O)C1CCCCC1 > 50 µM
CC(C(=O)Nc1ccccc1)N1C(=O)c2ccccc2C1=O (configuration not stated) > 50 µM
Cc1ccc(NC(=O)c2ccc(NCC3CCCO3)c([N+](=O)[O-])c2)cc1 (configuration not stated) > 50 µM
Cc1c(/C=N/NC(=O)c2ccc(F)cc2)cnn1C > 50 µM
O=C(C(c1ccccc1)c1ccccc1)N(Cc1ccco1)C1CCS(=O)(=O)C1 (configuration not stated) > 50 µM
CSCC[C@H](NC(=O)OC(C)(C)C)c1nnc(SCC(N)=O)o1 > 50 µM
Cc1nn(Cc2ccc(Cl)cc2)c(C)c1NC(=O)CSc1n[nH]c(C)c1[N+](=O)[O-] > 50 µM
Cc1nn(-c2ccccc2)c(C)c1NC(=O)c1cccs1 > 50 µM
Cc1sc(NC(=O)c2ccnn2C)c(C#N)c1-c1ccc(F)cc1 > 50 µM
CCOC(=O)/C=C1\SCC(=O)N1CC(=O)NC12CC3CC(CC(C3)C1)C2 > 50 µM
CC(=O)N(C)C1C(=O)C(=O)c2ccccc2C1=O (configuration not stated) > 50 µM
Cc1ccc(Cn2c(Sc3nccc(C)n3)nc3c2c(=O)[nH]c(=O)n3C)cc1 > 50 µM
CCOC(=O)/C=C1\SCC(=O)N1CC(=O)NC1CCCCC1 > 50 µM
Cc1ccc(Cn2c(Sc3ncccn3)nc3c2c(=O)[nH]c(=O)n3C)cc1 > 50 µM
COc1cc(/C=N/NC(=O)CCC(=O)NCc2ccccc2)cc(OC)c1OC > 50 µM
O=C(CCSc1nc(-c2ccco2)cc(C(F)(F)F)n1)NCCc1cccs1 > 50 µM

Reference: PubChem BioAssay AID463208 (Broad Institute, 2010)
